Data reported in PubChem BioAssay.
Activity calls are given as the source filed them.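 The calls were made as follows, unless noted: active = visual image review flags a hit and inhibition of aggregation exceeds 20%; inconclusive = visual hit but inhibition at or below 20%; inactive = no hit on visual image review.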

Assays:
[1] = inhibitors of TNFa-induced NFkB p65 translocation, primary screen, imaging, HUVEC, MLSMR starter and 10KST1 sets (AID 438;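 active = inhibition above 20% together with a positive visual image hit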;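 also: compound added about 3h40 before a 20 min TNFalpha stimulation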;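 as to inhibition: signal is the nuclear over cytoplasmic p65 intensity ratio per well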); details: HUVEC TNFa-induced p65 nuclear translocation; cell count: measured here: nuclei count (cytotoxicity indicator), at 2.08 µM; inhibition: at 2 µM, stronger effect = higher value, 0% TNFa-plus-vehicle, 100% no-TNFa wells
[2] = inhibitors of mutant huntingtin aggregation, primary screen, imaging, exon1htt(103Q)mCFP cells, high-content imaging (AID 483); details: exon1htt(103Q)mCFP cell line, aggregate imaging, at 2 µM; inhibition of aggregation: stronger effect = higher value; nuclei count: measured here: cell count, toxicity;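 also: compound exposure lasted 3 days before fixation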;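 as to nuclei count: percent of the per-plate median nuclei count of sample wells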
[3] = inhibitors of E-selectin induction by TNFa, primary screen, imaging, HUVEC, immunofluorescence, MLSMR starter and 10KST1 sets (AID 487;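 active = visually confirmed hit in the image check and inhibition above 20%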;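 as to inhibition: signal is fraction of cell area covered by stained E-selectin grains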;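 as to nuclei count: 100% = median nuclei count of all wells on the same plate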); details: HUVEC TNFalpha-induced E-selectin immunofluorescence imaging, at 2 µM; inhibition: stronger effect = higher value; nuclei count: measured here: cell number, toxicity
[4] = biological target: Voltage-gated potassium channel subunit beta-2 (Rattus norvegicus) (UniProt P62483); experiment: KvBeta enzyme negative modulators, primary screen, biochemical, NADPH fluorescence (AID 622;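 active = fluorescence slope higher than the sample average by over 3 SD, cut at about -0.22 in these data, passing the limit was not always enough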;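 also: slope of raw intensity against log time taken from 70 to 1610 s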); details: recombinant KvBeta, 4-cyanobenzaldehyde reduction, at 10 µM, stronger effect = higher value
[5] = biological target: Voltage-gated potassium channel subunit beta-2 (Rattus norvegicus) (UniProt P62483); experiment: KvBeta positive modulators, primary screen, biochemical, NADPH fluorescence (AID 623;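 active = NADPH fluorescence slope more negative than the mean of all samples by about 3 SD, 99.7% confidence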;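 also: fluorescence intensity change per second fitted from 20 to 320 s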); details: Recombinant KvBeta, NADPH fluorescence decrease slope, 10 min; at 10 µM; stronger effect = lower value
[6] = biological target: Alpha-2C adrenergic receptor (Homo sapiens) (UniProt P18825); experiment: modulators of alpha2C/GIRK thallium flux, primary screen, cell-based, HEK293 alpha2C/GIRK1/2 (AID 624;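 active = fluorescence slope after compound addition differing from the mean of all screened samples at 99.7% confidence, in either direction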;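 also: slope of fluorescence ratio to pre-addition baseline per second over 15 to 24 s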); details: thallium flux BTC fluorescence, at 10 µM, actives lie on both sides
[7] = inhibitors of Sendai virus-induced IRF3 signaling, primary screen, TLR/RLR signaling modifier project, cell-based, Sendai virus stimulus, luciferase, 10K MLSCN set (AID 602276;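 active = inhibition at or above 50% at 10 µM; inactive = inhibition below 50%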;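 also: firefly luciferase from ISG56 promoter only with Renilla not read in this screen; 0% = Sendai virus plus DMSO and 100% = medium plus DMSO without virus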); details: HEK293 RL24 IRF3 luciferase reporter, at 10 µM, stronger effect = higher value
[8] = inhibitors of poly I:C-induced TLR3 signaling, primary screen, cell-based, poly I:C stimulus, luciferase, 10K MLSCN set (AID 602277;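 active = inhibition of the reporter signal at or above 50%; inactive = inhibition below 50%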); details: HEK293-TLR3 RL24 IRF3 luciferase reporter, at 10 µM, stronger effect = higher value

Chain of Voltage-gated potassium channel subunit beta-2 (Rattus norvegicus) (P62483 whole entry, looked up): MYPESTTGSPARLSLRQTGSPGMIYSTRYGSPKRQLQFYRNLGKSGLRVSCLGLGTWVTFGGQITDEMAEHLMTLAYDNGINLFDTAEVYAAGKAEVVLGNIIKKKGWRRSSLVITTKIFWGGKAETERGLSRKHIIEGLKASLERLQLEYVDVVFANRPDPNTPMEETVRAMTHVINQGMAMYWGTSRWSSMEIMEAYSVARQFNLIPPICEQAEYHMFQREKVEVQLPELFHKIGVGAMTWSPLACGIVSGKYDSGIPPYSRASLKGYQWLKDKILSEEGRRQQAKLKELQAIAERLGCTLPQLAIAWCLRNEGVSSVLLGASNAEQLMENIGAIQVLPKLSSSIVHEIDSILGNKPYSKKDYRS
Chain of Alpha-2C adrenergic receptor (Homo sapiens) (P18825 whole entry, looked up): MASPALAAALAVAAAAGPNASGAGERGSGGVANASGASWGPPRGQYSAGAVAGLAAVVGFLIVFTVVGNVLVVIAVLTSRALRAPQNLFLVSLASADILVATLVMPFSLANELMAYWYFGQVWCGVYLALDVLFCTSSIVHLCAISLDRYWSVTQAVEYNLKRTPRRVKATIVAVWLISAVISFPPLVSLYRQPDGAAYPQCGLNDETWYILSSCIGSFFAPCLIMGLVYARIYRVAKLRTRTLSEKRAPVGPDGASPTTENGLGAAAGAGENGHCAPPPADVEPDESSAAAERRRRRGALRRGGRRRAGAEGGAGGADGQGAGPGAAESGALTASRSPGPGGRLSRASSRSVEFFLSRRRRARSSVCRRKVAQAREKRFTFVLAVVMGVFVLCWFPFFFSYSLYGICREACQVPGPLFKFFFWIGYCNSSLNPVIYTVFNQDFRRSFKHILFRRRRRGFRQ

Structure (SMILES) | cell count [1] | inhibition [1] | inhibition of aggregation [2] | nuclei count [2] [%] | inhibition [3] | nuclei count [3] [%] | fluorescence slope [4] | NADPH fluorescence slope [5] | slope [6] | inhibition [7] | inhibition [8]
CC(=O)Nc1c(C(=O)O)[nH]c2ccccc12 | 463 | -9.1% (inactive) | -7.5% (inactive) | 96 | -46.4% (inactive) | 104 | -0.367 (inactive) | -2e-05 (inactive) | 0.00513 (inactive) | 0.607% (inactive) | 19.4% (inactive)
N#CC(C(=O)c1ccco1)c1ccccn1 (centres undefined) | 699 | 2.8% (inactive) | -5.3% (inactive) | 108 | 43.2% (inactive) | 94.7 | -0.367 (inactive) | -2e-05 (inactive) | 0.00116 (inactive) | -8.81% (inactive) | -54% (inactive)
O=C(OCn1nnc2ccccc2c1=O)C1CCN(S(=O)(=O)c2cccs2)CC1 | 479 | 8.9% (inactive) | -8.9% (inactive) | 103 | 13.8% (inactive) | 105 | -0.356 (inactive) | 9.4e-06 (inactive) | 0.00571 (inactive) | -1.19% (inactive) | 2% (inactive)
CN(C)CCNC(=O)c1ccc(COCC(F)(F)F)cc1 | 500 | -2.2% (inactive) | -17.1% (inactive) | 112 | -22.6% (inactive) | 99 | -0.408 (inactive) | -3.8e-05 (inactive) | 0.00605 (inactive) | 14.2% (inactive) | 9.51% (inactive)
CC1(C)NC(=O)N(CC(O)CN2CCCCC2)C1=O (centres undefined) | 658 | 1.6% (inactive) | 10.5% (inactive) | 93.2 | 36.5% (inactive) | 109 | -0.47 (inactive) | -1.7e-06 (inactive) | 0.00522 (inactive) | -4.08% (inactive) | -0.921% (inactive)
CCOC(=O)CCCOC(=O)c1ccc(S(=O)(=O)N(C)C)cc1 | 374 | -12.5% (inactive) | 2.8% (inactive) | 67.5 | -8.8% (inactive) | 106 | -0.454 (inactive) | -4.3e-05 (inactive) | 0.00644 (inactive) | 0.818% (inactive) | 10.6% (inactive)
CCc1nnc2c3cnn(-c4ccccc4)c3ncn12 | 402 | -2.9% (inactive) | -11.8% (inactive) | 103 | -25.5% (inactive) | 125 | -0.616 (inactive) | 7.6e-06 (inactive) | 0.00633 (inactive) | -19% (inactive) | -77% (inactive)
CCCNc1nc2c(c(=O)n(C)c(=O)n2C)n1Cc1cccc(C)c1 | 697 | -3.6% (inactive) | 10.2% (inactive) | 97.4 | -95.3% (inactive) | 148 | -0.567 (inactive) | -2.9e-05 (inactive) | 0.00499 (inactive) | 3.02% (inactive) | 4.07% (inactive)
O=C(c1ccco1)N1CCN(S(=O)(=O)c2ccc3c(c2)CCN3C(=O)C2CCC2)CC1 | 600 | 1.2% (inactive) | 22.2% (inactive) | 97 | -53.2% (inactive) | 115 | -0.425 (inactive) | -3.6e-06 (inactive) | 0.00394 (inactive) | -18.7% (inactive) | -87.3% (inactive)
O=C(Nc1cccc(Cl)c1)N1CCN(Cc2ccccc2)CC1 | 652 | 1.3% (inactive) | -6.8% (inactive) | 99.5 | -40% (inactive) | 106 | -0.529 (inactive) | -3.3e-05 (inactive) | 0.00631 (inactive) | -35.1% (inactive) | -81.7% (inactive)
Cc1ccc(-n2c(Cn3cnc4ccccc43)nnc2SCC(=O)O)cc1 | 610 | -9.8% (inactive) | -19.4% (inactive) | 108 | -26.2% (inactive) | 110 | -0.437 (inactive) | 1.2e-06 (inactive) | 0.00571 (inactive) | 15.2% (inactive) | 21.8% (inactive)
Cn1c(=O)c2c(nc3sccn32)n(C)c1=O | 463 | 12.5% (inactive) | 5.1% (inactive) | 100 | 29.8% (inactive) | 108 | -0.455 (inactive) | 7.5e-05 (inactive) | 0.00599 (inactive) | 9.58% (inactive) | 23.1% (inactive)
COC1CCCCC1Nc1cccc(SC)c1 (centres undefined) | 411 | 0.6% (inactive) | -6.7% (inactive) | 90.9 | -65.5% (inactive) | 120 | -0.414 (inactive) | -2.4e-05 (inactive) | 0.0037 (inactive) | 12.1% (inactive) | 19.8% (inactive)
CCOc1ccc(NC(=O)CSc2nc3cccnc3n2CC)cc1 | 579 | -15.8% (inactive) | -26.9% (inactive) | 92.3 | -54.8% (inactive) | 102 | -0.487 (inactive) | -2.4e-05 (inactive) | 0.00547 (inactive) | 12.5% (inactive) | 25.8% (inactive)
